# Data as given in PubChem BioAssay.
# Experiment: binders of probe aFSTL3 on microarray, primary screen, stem cell growth factor project, biochemical, small-molecule microarray, fluorescence 635/667 (AID 1064);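 also: measures binding of the biotinylated anti-FSTL3 antibody to printed compounds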
# Conditions: higher = more signal
row,SMILES,composite z-score
1,O=C1O[C@@H](c2ccccc2)[C@@H](c2ccccc2)N2[C@@H](c3ccc(O)cc3)[C@]3(C(=O)Nc4ccc(C#CC5=CCCCC5)cc43)[C@@H](C(=O)N3CCN(c4ncccn4)CC3)[C@H]12,-0.397
2,CC(C)C[C@@H]1NC(=O)[C@H]2C[C@@H](C(=O)NCCCCCC[N+](C)(C)C)[C@@H](c3cccc(OCCO)c3)N2C1=O,-0.183
3,CCOC(=O)C[C@H]1[C@H](OC(=O)c2ccccc2-c2ccccc2)[C@@H](NC(=O)c2ccc3ccccc3n2)c2cc(OCCCO)ccc2N1C(=O)c1ccc2ccccc2n1,-0.348
4,C[C@H]1C2=C3C(CC[C@H]4C(OCc5ccc(F)cc5C(F)(F)F)OC[C@](C)([C@@H]34)N(C(=O)OC(C)(C)C)C2)C(CO)C1CO (stereo not given in full),0.0721
5,CCOc1cc(C(O)C2C=CC3C(=O)N(C)C(=O)C3N2N2CCCCC2)ccc1O (stereo not given),-0.152
6,C=C(COC)/C(=C/C[C@@H](OC(=O)c1ccncc1)c1cccc(OCCO)c1)c1cnc2ccccc2c1,0.234
7,C=C(CCCC)/C(=C/C[C@@H](OC(C)=O)c1ccc(CO)o1)c1cc(C(=O)OC)ccc1OC,-0.557
8,CC(C)(C)OC(=O)CC[C@]1(C(=O)NCCN2CCOCC2)N=C(c2ccc(OCCCO)cc2)O[C@H]1c1ccccc1N=[N+]=[N-],0.85
9,Cc1ccc(S[C@]2(C(=O)NCC(F)(F)F)CC(=O)N(Cc3ccccc3)[C@@H]2c2ccc(CO)cc2)cc1,0.2
10,COc1ccc(C#Cc2ccc3c(c2)[C@]2(C(=O)N3)[C@H](C(=O)N3CCc4cc(OC)c(OC)cc4C3)[C@H]3C(=O)O[C@H](c4ccccc4)[C@H](c4ccccc4)N3[C@@H]2c2ccc(O)cc2)cc1,-0.439
11,CN1C(=O)[C@@]2(CCS(=O)(=O)c3ccccc3)N=C(c3ccc(OCCCO)cc3)O[C@H]2c2ccccc21,0.185
12,CC(C)C(=C=CC[C@@H](O)c1ccccc1OCCO)C[C@@H](O)COCc1ccccc1,-0.248
13,COc1ccc(C(O)C2C=CC3C(=O)N(Cc4ccccc4)C(=O)C3N2n2cnnc2)c2ccccc12 (stereo not given),0.487
14,CCOC(=O)C[C@H]1[C@H](OC(=O)c2ccccc2-c2ccccc2)[C@@H](NC(=O)CC(C)C)c2cc(OCCCO)ccc2N1C(=O)c1ccc2ccccc2n1,-0.469
15,C=CC[C@H](OC(=O)Nc1ccc(OC)cc1)c1ccc(O)c2ccccc12,-0.471
16,COc1ccc(C(O)C2C=CC3C(=O)N(c4ccccc4)C(=O)C3N2Nc2ccccc2)cc1OCc1ccccc1 (stereo not given),0.12
17,O=C1NC(=O)C2C1C=CC(C(O)c1cc(C(F)(F)F)cc(C(F)(F)F)c1)N2Nc1ccc(Cl)cc1Cl (stereo not given),0.812
18,C=CCC(OC(C)=O)[C@@H]1[C@@H](N(Cc2cc3ccccc3o2)C(=O)Cc2ccc(F)cc2)c2cc(OCCCO)ccc2N1C(=O)c1ccc2ccccc2n1 (stereo not given in full),-0.0583

row,SMILES,composite z-score
1,COCCOC(=O)N1C(=O)[C@@]2(c3cc(C#CC4=CCCCC4)ccc31)[C@H](c1ccc(O)cc1)N1[C@H](c3ccccc3)[C@H](c3ccccc3)OC(=O)[C@H]1[C@@H]2C(=O)Nc1nc2ccccc2s1,-0.177
2,COCCOC(=O)N1C(=O)[C@@]2(c3cc(C#CC4(O)CCCCCC4)ccc31)[C@H](C(N)=O)[C@H]1C(=O)O[C@H](c3ccccc3)[C@H](c3ccccc3)N1[C@@H]2c1ccc(O)cc1,-0.353
3,COC(=O)[C@H](Cc1ccccc1)N1CC(/C=C/C2CC2)=C[C@@H]1[C@@H](O)Cc1ccccc1,-0.549
4,C=C(/C(=C/C[C@@H](OC(=O)c1ccncc1)c1ccccc1OCCO)c1cc(C(=O)OC)ccc1OC)C(C)C,-0.259
5,COc1cc(CO)cc(I)c1O[C@H]1C=C(C(=O)NCCO)C[C@@H](N(Cc2ccc(F)cc2)C(=O)C2CCCO2)[C@@H]1O (stereo not given in full),-0.625
6,NC(=O)NCC#Cc1ccc2c(c1)[C@]1(C(=O)N2)[C@H](c2ccc(O)cc2)N2[C@H](c3ccccc3)[C@H](c3ccccc3)OC(=O)[C@H]2[C@@H]1C(=O)Nc1nc2ccccc2s1,0.289
7,CCOC(=O)C1=CC[C@@H](c2cc(Cl)ccc2Cl)N(S(=O)(=O)c2ccc(C)cc2)[C@H]1c1ccc(OC)cc1,0.522
8,COc1ccc(NN2C(C(O)c3ccccn3)C=CC3C(=O)N(C4CCCCC4)C(=O)C32)cc1 (stereo not given),-0.218
9,COc1ccc([Si](C)(C)[C@H]2[C@H](CCO)O[C@@]3(C(=O)N(Cc4cccc(N5CCCCC5=O)c4)c4ccccc43)[C@@H]2C)cc1,-0.337
10,CCCC[C@@H]1C[C@H]1[C@@H](NC(=O)c1cccnc1)c1ccc(-c2ccccc2)cc1,0.684
11,C=CCNC(=O)[C@@H]1[C@H]2C(=O)O[C@H](c3ccccc3)[C@H](c3ccccc3)N2[C@H](c2ccc(OCCO)cc2)[C@@]12C(=O)N(C(=O)OCCOC)c1ccc(C#CC3=CCCCC3)cc12,0.0698
12,CC(C)NC(=O)[C@@]1(C)c2ccccc2C(=O)N(C(C)C)[C@H]1c1ccc(CO)cc1,-0.0225
13,COCCOC(=O)N1C(=O)[C@@]2(c3cc(C#CC4(O)CCCCCC4)ccc31)[C@H](c1ccccc1OCCO)N1[C@H](c3ccccc3)[C@H](c3ccccc3)OC(=O)[C@H]1[C@@H]2C(N)=O,-0.452
14,O=C1c2ccccc2[C@](Cc2ccccc2I)(C(=O)NCc2ccccc2)[C@H](c2ccc(CO)cc2)N1C1CCCCC1,-0.126
15,COC(=O)[C@@]1(Cc2ccc(OC)cc2)[C@H]2c3cc(C(=O)N(C)C)n(Cc4ccccc4)c3C[C@H]2CN1C(=O)c1ccccc1,0.342
16,COC(=O)[C@]1(CCS(=O)(=O)c2ccccc2)N=C(c2ccc(OCCCO)cc2)O[C@@H]1c1ccccc1CN=[N+]=[N-],0.0312
17,CC(C)(C)OC(=O)CC[C@]1(C(=O)N2CCOCC2)N=C(c2ccc(OCCCO)cc2)O[C@H]1c1ccccc1,-0.209
